Screening data from PubChem BioAssay.
Env fusion inh – blocks HIV Env-driven cell-cell fusion; actives 1.1% (n = 360,000); AID 651610; inhibition, % at 12.3 µM; HeLa-JRFL Env/CEM21 cell fusion, luciferase;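 active = mean replicate inhibition score of at least 50 and every replicate individually at or above 50; inconclusive = only one of the two criteria met; inactive = mean below 50 and not all replicates reaching 50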;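 also: 0% = plate neutral controls and 100% = maraviroc near 300 nM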
esBAF inh – SWI/SNF esBAF complex inhibition | mouse ES cells, Bmi1-luciferase knock-in reporter, 24 h; 100% = twice the neutral-well signal | reporter increase, % at 12.5 µM | actives 2% (n = 350,000); in the data active = activation above about 40%; inconclusive = no clear call, values can overlap the other calls;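 also: 0% = median of the plate's neutral control wells and 100% = double that signal; a rise in the Bmi1 reporter signal indicates esBAF inhibition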
MITF TRPM1 HTS – MITF TRPM1 promoter activation in melanoma cells; SK-MEL-5 TRPM1-promoter luciferase, 24 h; % of positive control, neutral wells = 0; activation, % at 12.5 µM; actives 0.75% (n = 300,000); AID 588334;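 active = mean activation of at least 80% with every replicate also reaching 80%; inconclusive = mean reaches 80% but some replicate falls short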;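 also: 0% = neutral control wells and 100% = parthenolide positive control wells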
Wnt act – activators of Wnt/beta-catenin signaling; actives 1.2% (n = 300,000); AID 743398; Wnt/beta-catenin reporter cell assay, activator, plate reader; activation, % at 9.35 µM; in the data active = activation above about 30%, passing the limit was not always enough; inconclusive = no clear call, values can overlap the other calls;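 also: 0% = neutral control wells and 100% = positive control wells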
miR-122 sensor – blocks miR-122 activity in Huh7 sensor cells; Huh7 miR-122 Renilla luciferase sensor, 48 h; neutral wells = 0, positive control = 100; activation (reporter increase), % at 12.5 µM; actives 0.3% (n = 340,000); AID 602342;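 active = mean replicate activation score at least 90 and every replicate individually at or above 90; inconclusive = only one of the two criteria met; inactive = neither criterion met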;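 also: higher luciferase means less miR-122 activity so hits act as miR-122 inhibitors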
* = called active by the depositor; ? = inconclusive; · = not tested or not shown; [ ] = dose if it differs, or a comment. Most compounds without a hit are left out; they make up all but 3.4% or so of the library.

SMILES	Env fusion inh	esBAF inh	MITF TRPM1 HTS	Wnt act	miR-122 sensor
CC(C)NC(=O)Nc1cccc2c1O[C@@H](CN(C)S(=O)(=O)c1ccc(F)cc1)[C@H](C)CN([C@H](C)CO)C2=O	-24.0[16.7 µM]	-3.4	·	·	-4.8[16.7 µM]
COc1cc2c(cc1NC(=O)CSc1ccc(Cl)cc1)oc1ccccc12	1.6	-1.3	-6.2	·	-0.6
COc1ccccc1CNC(=O)COc1ccccc1C(=O)c1cnn(-c2ccccc2)c1	-67.6	75.3*	88.6*	57.6*	·
COc1ccc(/C=C/C(=O)c2c(C)nc3ccccn23)cc1	-7.1	69.4*	·	·	1.5
O=[N+]([O-])c1cccc(-c2cn3ccccc3n2)c1	-103.7	31.6	46.1	67.1*	-2.3
S=C(Nc1ccc(Cl)cc1)c1nc2ccccc2[nH]1	58.5*	·	17.6	·	8.7
COc1ccccc1CNC(=O)C[C@H]1CC[C@@H]2[C@H](COC[C@H](O)CN2C(=O)Nc2ccc(Cl)cc2)O1	·	43.2*	·	·	-1.6[16.7 µM]
c1ccc2c(c1)Cc1cc3ccccc3nc1-2	-163.8	10.7	62.4	44.4*	2.4
Cc1ccc(Nc2ncccc2C(N)=O)cc1[N+](=O)[O-]	-65.9	·	91.2*	70.2*	·
CCCNC(=O)N[C@@H]1CC[C@@H](CC(=O)NCCc2ccccc2)O[C@@H]1CO	-0.1[16.7 µM]	-3.4	·	·	-2.0[16.7 µM]
COc1ccc(S(=O)(=O)N(C)C[C@H]2Oc3ccc(N(C)C)cc3C(=O)N([C@H](C)CO)C[C@@H]2C)cc1	13.7[16.7 µM]	-1.3	·	·	112.2*[16.7 µM]
O=C(C[C@H]1C[C@@H]2c3cc(NC(=O)C4CCC4)ccc3O[C@@H]2[C@H](CO)O1)NCc1ccc(-c2ccccc2)cc1	12.9[16.7 µM]	18.1	·	·	-1.1[16.7 µM]
O=C(Nc1nnc(-c2ccco2)s1)C1CCCCC1	·	76.7*	72.0	·	-4.5
CCc1cccc2c(C(=O)COC(=O)c3ccccc3)c[nH]c12	-26.4	·	73.0	-1.9	·
Cc1cccc(OCc2nc(C#N)c(NCCN(C)C)o2)c1	-3.8	3.1	5.7	-3.6	-7.5
CC(=O)c1ccc(/C=C/c2nc3ccccc3n2C)o1	-63.2	·	·	34.7*	-2.9
COc1ccc(NC(=O)N2C[C@@H](O)COC[C@H]3O[C@@H](CC(=O)NC4Cc5ccccc5C4)CC[C@@H]32)cc1	·	-0.2	·	·	-7.0[16.7 µM]
Nc1nc(NCCO)nc(NCc2ccccc2)c1[N+](=O)[O-]	·	-5.2	-10.9	·	1.2
CCN1C(=O)[C@H]2[C@@H](c3ccccc3)N3C(=O)N(c4cccc(F)c4)C(=O)[C@@]3(CC(C)C)[C@H]2C1=O	·	-0.7	-7.8	·	-11.0
CNC[C@@H]1OCCCC[C@H](C)Oc2ccc(NS(=O)(=O)c3ccc(C)cc3)cc2C(=O)N([C@H](C)CO)C[C@H]1C	15.0[16.7 µM]	54.8*	·	·	-2.0[16.7 µM]
COc1cc(/C=C2\COC/C(=C\c3cc(OC)c(OC)c(OC)c3)C2=O)cc(OC)c1OC	110.2*	·	-90.0	-17.7	·
CC(C)C#Cc1ccc2c(c1)O[C@H](CN(C)C(=O)C1CCC1)[C@H](C)CN([C@@H](C)CO)S2(=O)=O	10.7[16.7 µM]	·	·	·	-5.0[16.7 µM]
Cc1nn(-c2ccccc2)c2sc(C(=O)NC3CC3)cc12	-43.6	47.4*	·	·	45.2
O=C(C[C@@H]1C[C@H]2c3cc(NC(=O)Nc4ccccc4)ccc3O[C@H]2[C@H](CO)O1)NC1CCCC1	-14.2[16.7 µM]	25.4	·	·	-2.3[16.7 µM]
CC(=O)c1c(C)[nH]c(C(=O)Nc2ccc(Cl)cc2)c1C	-53.2	60.2*	77.1	14.0	9.9
SMILES	Env fusion inh	esBAF inh	MITF TRPM1 HTS	Wnt act	miR-122 sensor
CCCNC(=O)N1[C@H](CO)[C@H](c2ccc(C3=CCCC3)cc2)[C@H]1CNC(C)=O	·	-0.9	·	·	-14.3[16.7 µM]
CO[C@@H]1CN(C)C(=O)c2ccc(NS(=O)(=O)c3ccccc3F)cc2OC[C@@H](C)NC[C@H]1C	-7.2[16.7 µM]	-0.5	·	·	·
O=C(Nn1cnc2ccccc2c1=O)c1c(F)cccc1F	-16.2	-5.6	-8.8	44.3*	-16.3
Cc1cc(Cl)n2ncc(-c3ccccc3)c2n1	-95.7	47.8*	·	-2.8	-4.8
COc1cc(OC)cc(-c2nc3cc(C)ccc3o2)c1	-163.9	44.9*	52.1	57.2*	13.8
S=C(c1ccc(-c2ccccc2Cl)o1)N1CCOCC1	·	31.3	76.3	·	-2.9
CCC(C)(C)C(=O)O[C@H]1C[C@@H](C)C=C2C=C[C@H](C)[C@H](CC[C@@H]3C[C@@H](O)CC(=O)O3)[C@H]21	67.4*	-11.4	19.4	-3.0	-11.6
CCOc1ccc2nc(NC(=O)CS(=O)(=O)c3ccccc3)sc2c1	·	34.4	29.2	·	-1.2
COc1ccc(NC(=O)c2ccc(Br)o2)cc1	-78.5	·	78.4	?	4.9
Cc1c(C(=O)N2CCCC(C(F)(F)F)C2)oc2ccccc12 (stereo unspecified)	·	8.5	29.2	-1.0	·
CO[C@H]1CN(C)C(=O)c2ccc(NC(=O)C3CC3)cc2OC[C@H](C)N(Cc2cncnc2)C[C@@H]1C	·	0.8	·	·	-5.0[16.7 µM]
CC(C)c1ccc(/C=N/NC(=O)c2c(Cl)cnn2C)cc1	-175.4	·	93.3*	·	·
S=c1[nH]cc(-c2ccccc2)n1-c1cccc(Cl)c1	70.2*	·	-0.9	6.6	·
O=C(/C=C/c1ccccc1)Nc1cccc(C(=O)NCCc2ccccc2)c1	-18.9	62.0*	?	11.2	-5.3
O=C(C[C@H]1C=C[C@@H](NC(=O)CC2CC2)[C@@H](CO)O1)NCC(F)(F)F	·	-3.3	·	·	·
CCOc1ccc2nc(SCC3CC3(Cl)Cl)[nH]c2c1 (stereo unspecified)	-175.3	·	·	34.6*	·
CCN(CC)CCn1c(NCc2ccc(C)o2)nc2ccccc21	-8.6	·	5.7	·	11.7
Cc1nc2ccc3nc(NC(=O)C4COc5ccccc5O4)sc3c2s1 (stereo unspecified)	-41.1	12.2	·	0.4	-0.8
CCCC(=O)Nc1ccc2c(c1)C(=O)N(C)C[C@H](OC)[C@@H](C)CN(C(=O)c1ccncc1)[C@H](C)CO2	2.9[16.7 µM]	-0.7	·	·	·
CN(CC1CCOCC1)C(=O)c1ccc2nc(Cc3cccc(Cl)c3)oc2c1	13.7	·	-6.5	2.5	13.0
C[C@H](CO)N1C[C@H](C)[C@H](CN(C)C(=O)NC2CCCC2)Oc2cc(C#Cc3ccc(F)cc3)ccc2S1(=O)=O	63.3*[16.7 µM]	-2.6	·	·	5.7[16.7 µM]
CCc1n[nH]c(=S)n1/N=C/c1cccc2ccccc12	?	6.4	-7.5	-1.0	0.2
C=CCn1cccc(C(=O)Nc2ccc(N(C)C)cc2)c1=O	-28.4	?	·	19.0	-0.7
CCCN1C[C@H](C)[C@H](OC)CN(C)C(=O)c2ccc(NC(=O)C3CCOCC3)cc2OC[C@H]1C	-13.1[16.7 µM]	1.3	·	·	·
O=[N+]([O-])c1cccc(S(=O)(=O)Nc2nc3ccccc3nc2Nc2cccc(S(=O)(=O)N3CCCCC3)c2)c1	72.0*	·	-32.9	-24.0	·
SMILES	Env fusion inh	esBAF inh	MITF TRPM1 HTS	Wnt act	miR-122 sensor
CC(C)(C)C(=O)NCc1ccc(C(=O)CSc2nnc3n2CCCCC3)s1	-8.9	-7.5	·	-0.7	1.2
Cc1ccc(S(=O)(=O)N(CC(=O)N2CCC(C)CC2)c2cccc(C)c2)cc1	20.2	-3.0	5.2	-1.6	143.6*
COC(=O)[C@@]1(Cc2ccc(F)cc2)[C@H]2c3cc(C(=O)N(C)C)n(CCO)c3C[C@H]2CN1C(=O)c1ccccc1	80.3*	·	·	3.6	·
Cc1noc(C)c1S(=O)(=O)Nc1ccc2c(c1)C(=O)N([C@H](C)CO)C[C@H](C)[C@H](CN(C)S(=O)(=O)c1ccccc1)OCCCC[C@H](C)O2	-106.2[16.7 µM]	5.1	·	·	-5.2[16.7 µM]
COc1ccc(NS(=O)(=O)c2cc(NC(=O)CCc3ccc(OC)c(OC)c3)ccc2N2CCOCC2)cc1	25.3	-0.3	-3.8	-2.2	118.1*
C[C@H]1CN([C@@H](C)CO)C(=O)c2cccc(NS(=O)(=O)c3cn(C)cn3)c2O[C@H]1CN(C)S(=O)(=O)c1cccs1	-4.4[16.7 µM]	0.0	·	·	6.0[16.7 µM]
COc1ccc(NS(=O)(=O)c2cc(OC)ccc2OC)cc1	-3.9	-3.7	-9.3	-0.7	?
C[C@@H]1CN([C@@H](C)CO)C(=O)c2cc(NS(=O)(=O)c3ccc(Cl)cc3)ccc2O[C@@H](C)CCCCO[C@H]1CN(C)CC1CCCCC1	-133.5[16.7 µM]	5.2	·	·	4.5[16.7 µM]
CC(C)CN(C(=O)COC(=O)C12CC3CC(CC(C3)C1)C2)c1c(N)n(Cc2ccccc2)c(=O)[nH]c1=O	69.6*	-30.6	-87.8	-0.7	·
